Each sequence was assayed on PPARg:RXRa IVT, anti-PPARg (NR concentration 270 nM, RXRa partner concentration 90 nM) (assay: PBM binding z-score (relative to random genomic background probes); higher = stronger binding; sequences stand for … in GC…GCGATTGACAGCGTAGAATGAAGG).
In short: (§1)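 The probes on custom Agilent 4×180K protein-binding microarrays were double-stranded, with 34-nt variable regions bearing direct-repeat seeds, single-nucleotide variants, half-site ablations and random human genomic background sequences. Incubation lasted 1 h with ligand-free nuclear receptor dimers in PBS pH 7.4, 2% milk, 0.02% Triton X-100, 1 mM DTT, 0.2 mg/mL BSA and 0.4 mg/ml salmon testes DNA. Antibodies against each partner (one per run) detected bound dimers, and fluorescence scans were regression-normalized. Binding z-scores take the random background probes as reference.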

Sequence | PBM binding z-score
ATCGAAAGGTCGTGAGGTGTGTATACAGAAAGGC | 2.26
GGAACGAGGGCAAAGGTGATAGCATCTGTCGACG | 5.29
ATATGGAGGTTAAGGGTCATTCAGGTTGGTTCGC | 5.42
ATCGAAAGGTCGTGAGGTGACTATACAGAAAGGC | 2.62
CGTCAAAGTTCAACTAAGGTAACTTAAAGCACGC | 2.36
CGGCCAAGGTCAAAGGTCAGTGAAGAGATGACGG | 5.66
ATCTCTAGGTAAAGGTCAGTGAAAGATCGATAGA | 4.2
CGTCCAAGGTCATAAGAGGTCAGTGAAGACAGAT | 4.2
CCTAGTTGGCCAAGGTCACACACGCTATAGGTAC | 2.66
CCTTACGGGTCACGGGGTTATAGCACGACGAGCG | 5.93
TAGCCTAGGTCATTCAGGGGTCAGTATAGAAAGC | 3.97
TCTAGTTGGTTACGGAGGTCACACACGACGGGTA | 2.98
AATACAGGGTCGCTAGGCCAGAGTAGGTACGAAT | 1.16
ATACCAAGGTGATCGTGAGTTCGTTGATACTAAC | 0.994
CGTCCAAGGTCAATGCTAGGTCACTGAAAGCATT | 4.42
TTACCAAGGTCAGCTGAGGTCGTTGATCCAACTC | 3.75
ATCGAAAGGTCGACGAGTTGAGTATACACCGTTT | 1.57
TTACAAAGGTGAGCTGAGGTCGTTGATCCAACTC | 2.58
GGAACGAGGGCATTCGAGTTGATAGCATGGCGAT | 2.18
CCGACTGGGGCAAAGGTTACCACACTCAGTACGA | 5.98

Sequence | PBM binding z-score
CGTCAAAGTTCAACTAATGTAACGTAAAGCACGC | 1.56
CCTTACGGGTCACTCTAGGTTATAGCATCGGAGT | 3.69
GCTTACGGGTCAAAGGTTATAGTATGAATAGAAT | 5.45
CCTACAGGGCCAAAGGTCATTGATTCCAATGCTC | 4.29
TAGCCTAGGTCATGGGCCAGTTTACCACGCGAAC | 3.27
CGTCCAAGGTAAGAGAGGTCAGTGAATGCCGAGT | 0.75
CCGACGGGGGCAGAAAGGTTACCATACCATCCGG | 2.55
CCTACTGGGCCAAAGGTCAGTGATTCCAATGCTC | 6.5
AGTCAAAGTTCATCTTGGTAACGTAAGATATGCT | 2.63
ATACCAAGGTTATCGTGAGGTCGTTGATACTAAC | 1.31
TCTCGGAGGTCACGAAGGTCAGAGCTTTCCAGAG | 6.17
CCTTGCGGGTCACTGACAGGTTATAGCATTTGGA | 5.29
CTCGAAAGGTCGTCCTCAGGTGAGTATACCAAAC | 1.77
CAAACTAGGTCACCGGAAAGTCAAAGTCCGCATG | 9.33
TAGCCTAGGTCATTCAGGGGCCAGAATAGAAAGC | 2.95
CACACTAGGTCAAGAGGTCAAAGTCCGCTTCCCG | 7.67
CTCGAAAGGTCGTGCTCAGGTGAGTATGCCAAAC | 1.96
CAAACTAGGTCACAGAGGTCGAAGTCCGTGCGTA | 8.42
CGTCCAAGGTCAGAGAGGTCATTGAATGCCGAGT | 3.6

These sequences were tested on PPARg DBDmut:RXRa IVT, anti-PPARg (DBD mutation: PPARg1 K132A/R137A, NR concentration 270 nM, RXRa partner concentration 90 nM) in the same assay as above.
In short: as §1

Sequence | PBM binding z-score
ATCGAAAGGTCGTGAGGTGTGTATACAGAAAGGC | 1.54
GGAACGAGGGCAAAGGTGATAGCATCTGTCGACG | 0.379
ATATGGAGGTTAAGGGTCATTCAGGTTGGTTCGC | 3.41
ATCGAAAGGTCGTGAGGTGACTATACAGAAAGGC | 1.76
CGTCAAAGTTCAACTAAGGTAACTTAAAGCACGC | 0.726
CGGCCAAGGTCAAAGGTCAGTGAAGAGATGACGG | 0.246
ATCTCTAGGTAAAGGTCAGTGAAAGATCGATAGA | 1.29
CGTCCAAGGTCATAAGAGGTCAGTGAAGACAGAT | 2.03
CCTAGTTGGCCAAGGTCACACACGCTATAGGTAC | 0.582
CCTTACGGGTCACGGGGTTATAGCACGACGAGCG | 4.69
TAGCCTAGGTCATTCAGGGGTCAGTATAGAAAGC | 1.25
TCTAGTTGGTTACGGAGGTCACACACGACGGGTA | 1.22
AATACAGGGTCGCTAGGCCAGAGTAGGTACGAAT | 0.521
ATACCAAGGTGATCGTGAGTTCGTTGATACTAAC | -0.0501
CGTCCAAGGTCAATGCTAGGTCACTGAAAGCATT | 0.503
TTACCAAGGTCAGCTGAGGTCGTTGATCCAACTC | 0.41
ATCGAAAGGTCGACGAGTTGAGTATACACCGTTT | 1.03
TTACAAAGGTGAGCTGAGGTCGTTGATCCAACTC | 0.303
GGAACGAGGGCATTCGAGTTGATAGCATGGCGAT | -0.045
CCGACTGGGGCAAAGGTTACCACACTCAGTACGA | 0.442

Sequence | PBM binding z-score
CGTCAAAGTTCAACTAATGTAACGTAAAGCACGC | 0.963
CCTTACGGGTCACTCTAGGTTATAGCATCGGAGT | 0.202
GCTTACGGGTCAAAGGTTATAGTATGAATAGAAT | 1.28
CCTACAGGGCCAAAGGTCATTGATTCCAATGCTC | 0.0481
TAGCCTAGGTCATGGGCCAGTTTACCACGCGAAC | -0.261
CGTCCAAGGTAAGAGAGGTCAGTGAATGCCGAGT | -1.12
CCGACGGGGGCAGAAAGGTTACCATACCATCCGG | 3.18
CCTACTGGGCCAAAGGTCAGTGATTCCAATGCTC | 0.904
AGTCAAAGTTCATCTTGGTAACGTAAGATATGCT | 0.383
ATACCAAGGTTATCGTGAGGTCGTTGATACTAAC | 1.06
TCTCGGAGGTCACGAAGGTCAGAGCTTTCCAGAG | 0.14
CCTTGCGGGTCACTGACAGGTTATAGCATTTGGA | -0.0944
CTCGAAAGGTCGTCCTCAGGTGAGTATACCAAAC | 0.216
CAAACTAGGTCACCGGAAAGTCAAAGTCCGCATG | 3.21
TAGCCTAGGTCATTCAGGGGCCAGAATAGAAAGC | -0.139
CACACTAGGTCAAGAGGTCAAAGTCCGCTTCCCG | 2.76
CTCGAAAGGTCGTGCTCAGGTGAGTATGCCAAAC | 0.261
CAAACTAGGTCACAGAGGTCGAAGTCCGTGCGTA | 2.27
CGTCCAAGGTCAGAGAGGTCATTGAATGCCGAGT | 0.144
